Experimental data from ChEMBL document CHEMBL4808148, “HDAC6 screening dataset using tau-based substrate in an enzymatic assay yields selective inhibitors and activators” (2021).
The whole screen tested about 5,600 compounds, of which about 390 (7%) showed an effect of 50% or more. For the sample, strong results were picked, then their nearest neighbours and some compounds at random.

Legend:
[1] = molecular target: T1, Protein deacetylase HDAC6 (Homo sapiens) (UniProt Q9UBN7); conditions: at 10 µM
T1 sequence (whole entry): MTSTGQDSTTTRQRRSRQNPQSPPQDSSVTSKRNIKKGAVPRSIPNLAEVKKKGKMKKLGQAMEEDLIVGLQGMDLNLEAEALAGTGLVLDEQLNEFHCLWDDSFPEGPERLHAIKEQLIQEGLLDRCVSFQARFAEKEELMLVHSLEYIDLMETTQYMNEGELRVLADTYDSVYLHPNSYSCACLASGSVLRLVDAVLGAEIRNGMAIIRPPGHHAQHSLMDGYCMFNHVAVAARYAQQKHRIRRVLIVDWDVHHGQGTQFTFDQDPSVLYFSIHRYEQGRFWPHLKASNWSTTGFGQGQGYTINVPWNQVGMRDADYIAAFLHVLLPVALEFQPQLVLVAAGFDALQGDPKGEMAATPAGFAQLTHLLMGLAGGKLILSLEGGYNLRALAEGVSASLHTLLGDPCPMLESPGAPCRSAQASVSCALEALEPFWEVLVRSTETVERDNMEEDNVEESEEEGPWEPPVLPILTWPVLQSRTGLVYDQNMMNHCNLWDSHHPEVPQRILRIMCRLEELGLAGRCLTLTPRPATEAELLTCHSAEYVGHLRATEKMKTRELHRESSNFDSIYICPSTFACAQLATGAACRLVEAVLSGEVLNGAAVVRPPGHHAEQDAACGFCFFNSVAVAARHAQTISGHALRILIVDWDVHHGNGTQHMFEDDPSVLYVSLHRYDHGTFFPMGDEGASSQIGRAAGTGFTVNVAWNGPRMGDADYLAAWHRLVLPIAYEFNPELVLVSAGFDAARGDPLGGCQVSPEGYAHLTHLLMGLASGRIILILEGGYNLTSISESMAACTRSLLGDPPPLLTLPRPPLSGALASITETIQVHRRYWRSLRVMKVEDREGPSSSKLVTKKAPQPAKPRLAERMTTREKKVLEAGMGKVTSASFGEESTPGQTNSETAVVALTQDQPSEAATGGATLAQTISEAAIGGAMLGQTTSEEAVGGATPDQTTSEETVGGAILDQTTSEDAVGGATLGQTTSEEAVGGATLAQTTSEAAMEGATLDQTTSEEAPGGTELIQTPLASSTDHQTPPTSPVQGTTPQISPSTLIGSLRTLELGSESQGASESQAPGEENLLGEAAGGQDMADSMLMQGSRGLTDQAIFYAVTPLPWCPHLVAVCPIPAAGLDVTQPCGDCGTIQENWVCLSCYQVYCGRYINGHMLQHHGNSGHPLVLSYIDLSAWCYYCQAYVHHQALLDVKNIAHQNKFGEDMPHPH

[2] = molecular target: Protein deacetylase HDAC6 (Homo sapiens) (UniProt Q9UBN7); conditions: at 10 µM; remark: listed apart in the source

## c1ccc(CNc2ncnc3[nH]cnc23)cc1
[1]
  inhibition: 3.46%

## O=C1c2ccccc2-c2c(NCCc3ccccc3)c(=O)[nH]c3cccc1c23
[1]
  inhibition: 14.4%

## Oc1ccc(Cl)cc1
[1]
  inhibition: -5.79%

## O=C1CCC2CCC(=O)N12
[1]
  inhibition: 5.05%

## CC(C)(C)c1ccc(-c2nc3ccccc3[nH]2)cc1
[1]
  inhibition: 105%

## CC(C)(C(=O)O)c1ccc(C(=O)CCCN2CCC(OC(c3ccccc3)c3ccccc3)CC2)cc1
[1]
  inhibition: 3.08%

## COc1cc(CN2CCN(c3ccc(F)cc3)CC2)cc(OC)c1OC
[1]
  inhibition: 16.8%

## CC(C)(C)c1ccc(C(=O)Nc2cn3cc(-n4ccnc4)ccc3n2)cc1
[1]
  inhibition: 101%

## Nc1c(CC(=O)O)cccc1C(=O)c1ccccc1
[1]
  inhibition: 0.48%

## COc1cc2c(cc1OC)CN(C(=O)/C=C/c1c(-c3ccccc3)n(C)c3ncccc13)CC2
[1]
  inhibition: 33.3%

## NC(=S)N/N=C/c1ccncc1
[1]
  inhibition: 22.9%

## COC(=O)[C@H](Cc1ccc([N+](=O)[O-])cc1)NC(=O)c1cccc2ccccc12
[1]
  inhibition: 10.5%

## COc1cc(OC)cc(-c2ccc3c(-c4ccc(F)cc4)n[nH]c3n2)c1
[1]
  inhibition: 81.7%

## CC(=O)N[C@H](C=O)[C@@H](O)[C@H](O)[C@H](O)CO
[1]
  inhibition: 19.4%

## C[C@H](N)C(=O)NCC(=O)N[C@H]1CSSC[C@@H](C(=O)O)NC(=O)[C@H](CO)NC(=O)[C@H]([C@@H](C)O)NC(=O)[C@H](Cc2ccccc2)NC(=O)[C@H]([C@@H](C)O)NC(=O)[C@H](CCCCN)NC(=O)[C@H](Cc2c[nH]c3ccccc23)NC(=O)[C@H](Cc2ccccc2)NC(=O)[C@H](Cc2ccccc2)NC(=O)[C@H](CC(N)=O)NC(=O)[C@H](CCCCN)NC1=O
[1]
  inhibition: 15.2%

## CC(C)[C@@H](C)/C=C/[C@@H](C)[C@H]1CC[C@H]2C3=CC=C4C[C@@H](O)CC[C@]4(C)[C@H]3CC[C@]12C
[1]
  inhibition: 26.6%

## N[C@@H](CSCC(=O)O)C(=O)O
[1]
  inhibition: 17.8%

## C=C1C(=O)O[C@@H]2[C@H]3C(C)=CC[C@@]34O[C@@]4(C)CC[C@@H]12
[1]
  inhibition: 51%

## VANADATE ION, CHEMBL1163564
[2]
  inhibition: 8.48%

## O=c1[nH]c2ccccc2c(=O)n1CCCN1CCN(c2ccccc2)CC1
[1]
  inhibition: 8.65%

## CCC[C@H](N[C@@H](C)C(=O)N1[C@H](C(=O)O)C[C@@H]2CCCC[C@@H]21)C(=O)O
[1]
  inhibition: -9.35%

## ESCIN, CHEMBL4594473
[2]
  inhibition: 3.89%

## C#Cc1cncc([C@@H]2CCCN2C)c1
[1]
  inhibition: 18.9%

## Nc1c(CC(=O)O)cccc1C(=O)c1ccc(Br)cc1
[1]
  inhibition: 69.8%

## NCC1CC(=O)N(Cc2ccccc2)C1 (centres undefined)
[1]
  inhibition: 0.62%

## COc1cccc(CN2C[Si](C)(C)O[Si](C)(C)C2)c1
[1]
  inhibition: 9.47%

## Cc1cccc(C)c1NC(=O)CN1CCCCCC1
[1]
  inhibition: 16.5%

## CC1(C)CCC(C)(C)c2cc(C#Cc3ccc(C(=O)O)cc3)ccc21
[1]
  inhibition: -3.59%

## Cc1ccc(C(=O)Nc2ccc(CN3CCN(C)CC3)c(C(F)(F)F)c2)cc1C#Cc1cnc2[nH]ncc2c1
[1]
  inhibition: 69%

## CC(CC(c1ccccc1)c1ccccc1)NC(C)(C)C (centres undefined)
[1]
  inhibition: 13.9%

## PHENYLMERCURIC ACETATE, CHEMBL1333953
[2]
  inhibition: 113%

## GADOTERIDOL, CHEMBL1200593
[2]
  inhibition: -7.04%

## CO/N=C(\C(=O)N[C@@H]1C(=O)N2C(C(=O)O)=C(CSc3nc(C)c(CC(=O)O)s3)CS[C@H]12)c1csc(N)n1
[1]
  inhibition: 2.2%

## Cn1cc(C(=O)c2cccc3ccccc23)cc1C(=O)O
[1]
  inhibition: 25%

## Nc1nonc1/C(=N/O)Nc1ccc(F)c(Cl)c1
[1]
  inhibition: 6.27%

## O=C(O)[C@@H](O)[C@@H](O)[C@H](O)[C@@H](O)C(=O)O
[1]
  inhibition: 1.05%

## COc1ncc(-c2ccc3c(Nc4cc(Oc5cc(F)cc(F)c5)cc(C(=O)O)c4)c(S(=O)(=O)NC4CC4)cnc3c2)c(OC)n1
[1]
  inhibition: 12.8%

## NCCCC[C@H](N)C(=O)O
[1]
  inhibition: -8.14%

## Cc1cc(C)cc(NC(=O)Cc2ccc(OC(C)(C)C(=O)O)cc2)c1
[1]
  inhibition: -3.44%

## CCCOc1ccc2c(c1)CC[C@@H]1[C@@H]2CC[C@]2(C)[C@@H](OC)CC[C@@H]12
[1]
  inhibition: -9.5%

## NC(=O)c1cccc(-c2cccc(OC(=O)NC3CCCCC3)c2)c1
[1]
  inhibition: 95.1%

## CCN1C[C@H](C)n2c(c(O)c3c(=O)n(Cc4ccc(F)c(Cl)c4)nc(C(=O)NC)c32)C1=O
[1]
  inhibition: 19.2%

## O=C(O)c1ccccc1NCCc1ccccc1
[1]
  inhibition: 42.4%

## O=C(N[C@H]1CN2CCC1CC2)c1c[nH]c2ccsc2c1=O
[1]
  inhibition: 10.3%

## CCC(CC)n1ccc2c(C(=O)NCc3c(C)cc(C)[nH]c3=O)cc(C#N)cc21
[1]
  inhibition: 15.2%

## COc1cc2c(cc1OC(C)C)[C@H](c1ccc(Cl)cc1)N(c1ccc(N(C)C[C@H]3CC[C@H](N4CCN(C)C(=O)C4)CC3)cc1)C(=O)C2
[1]
  inhibition: 17.5%

## Cc1ncc([N+](=O)[O-])n1CC(O)CN1CCOCC1 (centres undefined)
[1]
  inhibition: -5.36%

## CC(OC(=O)NCC1(CC(=O)O)CCCCC1)OC(=O)C(C)C (centres undefined)
[1]
  inhibition: 3.02%

## CCC[C@@H]1CC(=O)N([C@@H](CC)C(N)=O)C1
[1]
  inhibition: 29.1%
